# Laboratory results from PubChem BioAssay (Tox21).
# Results filed as inconclusive are left out. Calls of active or inactive are those of the source. Calls follow the shape of the dose curve; as a rule, active = well fitted cell-killing curve with a large enough effect in the repeat runs; inconclusive = weak or mixed curves, or effect the other way; inactive = flat fitted curve, though single readings scatter.
# Experiment: cAMP Responsive Elements (CRE) small molecule agonists, cell-based qHTS assay: qHTS cell viability counter screen (AID 2060914);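 also: viability read after 3 h of compound exposure; nearly all actives have a fitted effect of over 50% in size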
# Conditions: CRE-bla HEK293T viability, CellTiter-Glo luminescence, 5 h; series mostly up to 92.4 µM; activity change, negative = cytotoxicity: at the top concentration
# Excerpt: National Center for Advancing Translational Sciences [NCATS]
# Division of Preclinical Innovation [DPI]
# U.S. Environmental Protection Agency [EPA]
# National Institutes of Environmental Health Sciences [NIEHS]
# National Toxicology Program [NTP]
# U.S. Food and Drug Administration [FDA]
# CREB (cyclic-AMP Responsive Element Binding Protein) is a cellular transcription factor. It binds to certain DNA sequences called cAMP Responsive Elements (CRE) and regulates the transcription of the genes. […] This cell line can be used to find agonists/antagonists of the cyclic AMP signaling pathway. The activation of the report gene under culture conditions can be detected by fluorescence intensity. This cell line has been used to screen the Tox21 10K compound library to identify agonists that induce oxidative stress. The cytotoxicity of the Tox21 compound library against the CRE-bla cell line was tested in parallel by measuring the cell viability using CellTiter-Glo assay (Promega, Madison, WI) in the same wells.
# Tox21 Assay Protocol Summary:
# CRE-bla Hek 293T cells were suspended in assay medium (DMEM containing 10% dialyzed FBS, 0.1 mM NEAA, 1 mM sodium pyruvate and 25 mM HEPES) and dispensed at 2,000 cells/5 uL /well into 1536-well black wall/clear bottom plates using a Multidrop Combi (ThermoFisher Scientific, Waltham, MA) dispenser. After the assay plates were incubated at 37 C/5% CO2 for 18 hrs, 23 nL of compounds dissolved in DMSO, positive controls or DMSO only was transferred to the assay plate by a pintool workstation (Kalypsys, San Diego, CA). After the plates were incubated at 37 C/5% CO2 for 3 hrs, 1 uL of LiveBLAzer B/G FRET substrate (Invitrogen, Carlsbad, CA) was added to each well using Bioraptr Flying Reagent Dispenser (FRD, Aurora Discovery, San Diego, CA). The plates were incubated at room temperature for 2 h, then fluorescence intensities were measured using an Envision plate reader (PerkinElmer, Shelton, CT) at Excitation 405nm, Emission 460nm and 530nm. The % activity was determined from the ratio of 460nm/530nm. For cell viability readout that measures cytotoxicity, 4 uL /well of CellTiter-Glo reagent was added into the assay plates using Bioraptr FRD. After 30 min incubation at room temperature, the luminescence intensity in the assay plates was measured using a ViewLux (PerkinElmer, Shelton, CT) plate reader.
# % is scaled to controls: 0 for no effect and ±100 for the full control effect; potency is read from the fitted curve at half-maximal effect.
SMILES,"activity change, negative = cytotoxicity",Potency
COC(/C=C(\C)CCC=C(C)C)OC,-0.937% (inactive),–
O=C(O)CN(CCOCCOCCN(CC(=O)O)CC(=O)O)CC(=O)O,-3.94% [at 0.349 µM] (inactive),–
CCOC(=O)c1ccc(C#Cc2ccc3c(c2)C(C)(C)CCS3)nc1,-7.05% [at 42.5 µM] (inactive),–
C/C(=N\O)c1ccc(OCC(=O)N2CCCCC2)cc1,-5.62% [at 42.5 µM] (inactive),–
C=C(C)C(=O)OCC(CC)(COC(=O)C(=C)C)COC(=O)C(=C)C,–,inactive
O=C(O)[C@H](O)[C@@H](O)[C@H](O[C@@H]1O[C@H](CO)[C@H](O)[C@H](O)[C@H]1O)[C@H](O)CO,3.12% [at 42.5 µM] (inactive),–
C[C@]12CC[C@@H]3c4ccc(O)cc4CC[C@H]3[C@@H]1CCC2=O,–,inactive
C[N+](C)(C)CCOC(=O)CCC(=O)OCC[N+](C)(C)C,0.724% [at 42.5 µM] (inactive),–
CN(C)CC[C@@H](c1ccc(Cl)cc1)c1ccccn1,-4.26% [at 42.5 µM] (inactive),–
O=C(N/N=C/c1ccc([N+](=O)[O-])o1)c1ccc(O)cc1,-16.8% [at 42.5 µM] (inactive),–
Clc1cccc(-c2cc(Cl)cc(Cl)c2)c1,-4.55% (inactive),–
CCCCCCCCCCCl,-0.721% (inactive),–
C=C1C[C@H]2[C@@H]3C=C(C)C4=CC(=O)CC[C@]4(C)[C@H]3CC[C@]2(C)[C@@]1(OC(C)=O)C(C)=O,-15.2% [at 42.5 µM] (inactive),–
c1csc(SSc2cccs2)c1,8.7% (inactive),–
CCCCCCN,-10.2% (inactive),–
CC(C)NNC(=O)c1ccncc1,5.77% [at 42.5 µM] (inactive),–
c1cc(OCC2CO2)cc(OCC2CO2)c1 (stereo not given),20.2% (inactive),–
CCCCCCCCCCCC[N+](C)(C)CC(=O)[O-],-16.1% (inactive),–
NCCNc1cccc2ccccc12,–,inactive
Clc1ccc(Sc2cc(Cl)c(Cl)cc2Cl)cc1,–,inactive

SMILES,"activity change, negative = cytotoxicity",Potency
CC(C)C(O)(c1ccc(OC(F)(F)F)cc1)c1cncnc1 (stereo not given),-5.21% (inactive),–
CCCCOC(=O)c1ccccc1C(=O)OCC(CC)CCCC (stereo not given),-12.2% (inactive),–
OC[C@H]1O[C@@H]2O[C@H]3[C@H](O)[C@@H](O)[C@@H](O[C@H]4[C@H](O)[C@@H](O)[C@@H](O[C@H]5[C@H](O)[C@@H](O)[C@@H](O[C@H]6[C@H](O)[C@@H](O)[C@@H](O[C@H]7[C@H](O)[C@@H](O)[C@@H](O[C@H]1[C@H](O)[C@H]2O)O[C@@H]7CO)O[C@@H]6CO)O[C@@H]5CO)O[C@@H]4CO)O[C@@H]3CO,-11.9% (inactive),–
CC1=C(/C=C/C(C)=C/C=C/C(C)=C\C(=O)O)C(C)(C)CCC1,0.446% (inactive),–
Clc1ccc2cc3ccccc3cc2c1,0.489% (inactive),–
CN1CCC(=C2c3ccccc3CCc3sccc32)CC1,5.86% [at 42.5 µM] (inactive),–
C=C[Si](C)(C)O[Si](C)(C)C=C,0.48% (inactive),–
CC(=O)OC1CCC(C(C)(C)C)CC1 (stereo not given),2.13% (inactive),–
Cc1c(F)cc2c(=O)c(C(=O)O)cn3c2c1CCC3C (stereo not given),2.45% [at 42.5 µM] (inactive),–
C[C@H]1[C@@H](c2ccccc2)NC(=O)N1C,2.76% (inactive),–
Nc1ccc(S(=O)(=O)Nc2nccs2)cc1,–,inactive
CCCCc1cc2ccccc2c(OCCN(C)C)n1,1.29% [at 42.5 µM] (inactive),–
CC(CCl)OC(C)CCl (stereo not given),6.52% (inactive),–
O=C(O)c1cccnc1C(=O)O,6.77% (inactive),–
Nc1nccs1,-1.11% (inactive),–
CC(C)=CCC/C(C)=C/C(=O)O,0.986% (inactive),–
CCCCCCCCCCCCc1ccc(O)cc1,–,61.1 µM (active)
O=CCc1ccccc1,–,inactive
C#C[C@]1(O)CC[C@H]2[C@@H]3CCC4=CC(=O)CC[C@@H]4[C@H]3CC[C@@]21C,–,inactive
CC(C)(C)c1ccc(C(O)CCCN2CCC(C(O)(c3ccccc3)c3ccccc3)CC2)cc1 (stereo not given),13.6% [at 42.5 µM] (inactive),–
